Assay outcomes from PubChem.
Shown are actives, neighbours in structure and some others; about 10% of the full set was active somewhere.
GLS inhibitor – inhibitors of human glutaminase (GLS) | 410,000 tested, 0.21% active | AID 624170 | O94925 | Potency, µM (titrated, usually from 45.5 µM), for the others: at the top dose activity change, negative = inhibition, hits mostly inhibitors | GLS enzymatic activity, qHTS titration; further: on the % scale 0 is the no-effect control and ±100 the full control effect
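Compounds were pin-transferred onto hKGA, after which L-glutamine (1 mM solution) and a detection mix of glutamate oxidase, HRP and Amplex Red were added. Initial and 30 min RT fluorescence reads were collected.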
L3MBTL1 block – inhibitors of human L3MBTL1. 230,000 tested, 0.66% active. Q9Y468. AlphaScreen L3MBTL1–H3K9me1 peptide binding. Potency, µM (titrated, usually from 57.1 µM), for inactives: at the highest dose activity, negative = inhibition, usual class: inhibitors; further: on the % scale 0 is the no-effect control and ±100 the full control effect; nearly all actives have a fitted effect of over 60% in size
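First, the protein-peptide complex forms for 30 min at room temperature (L3MBTL1 50 nM, biotinylated H3K9me1 peptide 75 nM). Next, compounds are pin-transferred and incubated 30 min. Finally, AlphaScreen beads are added and read after 30 min.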
JMJD2A Tudor – JMJD2A Tudor domain (human) inhibition; AID 504339; O75164; Potency, µM (titrated, usually from 114 µM), inactives show at the top dose activity change, negative = inhibition, hits mostly inhibitors; 390,000 tested, 4.4% active; AlphaScreen JMJD2A-Tudor / H3K4me3 peptide binding; further: on the % scale 0 is the no-effect control and ±100 the full control effect; nearly all actives have a fitted effect of over 50% in size
Target sequence (O75164 whole entry, looked up, the tested form may be a part): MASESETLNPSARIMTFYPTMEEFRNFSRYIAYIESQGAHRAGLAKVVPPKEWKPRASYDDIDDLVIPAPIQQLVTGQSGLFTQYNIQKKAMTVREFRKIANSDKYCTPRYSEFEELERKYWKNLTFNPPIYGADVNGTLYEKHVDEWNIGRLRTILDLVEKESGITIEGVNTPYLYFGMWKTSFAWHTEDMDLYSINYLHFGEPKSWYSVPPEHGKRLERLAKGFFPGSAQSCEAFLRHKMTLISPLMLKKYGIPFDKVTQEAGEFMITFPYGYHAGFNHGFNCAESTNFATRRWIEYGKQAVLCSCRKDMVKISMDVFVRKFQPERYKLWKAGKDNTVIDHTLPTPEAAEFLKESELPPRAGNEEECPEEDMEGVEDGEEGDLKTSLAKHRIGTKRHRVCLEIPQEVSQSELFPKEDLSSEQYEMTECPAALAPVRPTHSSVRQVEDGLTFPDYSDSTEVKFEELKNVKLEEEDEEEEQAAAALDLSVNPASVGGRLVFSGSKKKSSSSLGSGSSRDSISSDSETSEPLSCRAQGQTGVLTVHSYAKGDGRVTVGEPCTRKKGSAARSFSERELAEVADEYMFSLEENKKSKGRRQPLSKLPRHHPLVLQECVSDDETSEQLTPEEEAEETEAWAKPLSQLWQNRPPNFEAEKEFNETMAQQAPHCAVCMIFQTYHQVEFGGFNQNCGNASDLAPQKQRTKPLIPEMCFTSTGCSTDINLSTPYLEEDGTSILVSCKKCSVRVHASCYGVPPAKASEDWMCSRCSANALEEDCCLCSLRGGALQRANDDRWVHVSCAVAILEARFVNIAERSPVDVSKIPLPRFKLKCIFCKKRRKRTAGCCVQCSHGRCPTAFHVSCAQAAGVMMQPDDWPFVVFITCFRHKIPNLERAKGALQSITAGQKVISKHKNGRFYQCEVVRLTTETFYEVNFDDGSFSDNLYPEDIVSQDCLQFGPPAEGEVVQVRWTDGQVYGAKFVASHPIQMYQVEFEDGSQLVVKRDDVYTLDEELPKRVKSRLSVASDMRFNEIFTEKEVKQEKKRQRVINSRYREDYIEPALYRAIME
BAZ2B inh – blocks human BAZ2B; AlphaScreen BAZ2B-H3K14Ac peptide displacement; Potency, µM (doses to about 114 µM), without a hit: at the highest dose activity change, negative = inhibition, hits mostly inhibitors; 360,000 tested, 4.4% active; AID 504333; further: on the % scale 0 is the no-effect control and ±100 the full control effect; nearly all actives have a fitted effect of over 60% in size
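AlphaScreen luminescence quantifies BAZ2B engagement of H3K14Ac peptide; the protein and biotinylated peptide are both at 50 nM final, buffer PBS pH 7.4 with 0.01% Tween-20, all steps at room temperature.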
G9a inh – blocks human histone lysine methyltransferase G9a; G9a H3K9 monomethylation, AlphaScreen, 2 h; 350,000 tested, 8.8% active; Potency, µM (top dose mostly 102 µM), without a hit: top-dose activity, negative = inhibition, usual class: inhibitors; Q96KQ7; AID 504332; further: on the % scale 0 is the no-effect control and ±100 the full control effect; nearly all actives have a fitted effect of over 75% in size
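Signal arises when biotinylated H3K9 peptide, once monomethylated, bridges streptavidin donor and antibody-captured acceptor beads. Enzyme at 20 nM was preincubated 15 min with test compounds; peptide 500 nM and SAM 20 uM then reacted for 2 h.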
HP1b chromo inh – inhibitors of HP1-beta chromodomain binding to methylated histone tails. AlphaScreen HP1-beta / biotin-H3K9me3 peptide binding. P83916. Potency, µM (titrated, usually from 114 µM), for the others: at the top dose activity change, negative = inhibition, actives largely listed as inhibitors. 390,000 tested, 0.56% active; further: nearly all actives have a fitted effect of over 70% in size
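Compound inhibition of the preformed complex between 50 nM HP1-beta and 50 nM biotinylated H3K9me3 peptide was read by AlphaScreen. Buffer was PBS pH 7.4 with 0.01% Tween-20. Incubations ran 30 min at room temperature, with 10 ug/mL donor/acceptor beads.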
* marks the source's active call; other numbers are inactive results; ? = inconclusive; . = not tested or not shown; [ ] = remark or other dose. The call rests on the fitted dose curve; in most records, active means well fitted curve in the direction sought with a large enough effect; inconclusive means small, poorly fitted or top-dose-only effect, or another doubt; inactive means no such curve, though single readings can be large; an effect the other way counts as inactive or inconclusive. Potency means the concentration at half of the fitted maximal effect.

SMILES	GLS inhibitor	L3MBTL1 block	JMJD2A Tudor	BAZ2B inh	G9a inh	HP1b chromo inh
CC(=O)N1CCc2c(sc3nc(SCC(C)C)n(-c4ccc(C)c(Cl)c4)c(=O)c23)C1	0.3%	.	?	-30.2%	?	-19.6%
CCOC(=O)N1CCN(C(=O)C2CCN(Cc3cccc(OCc4ccccc4)c3)CC2)CC1	8.7%	-3.0%	2.24µM*	?	14.1µM*	?
NC(=O)CSc1ncc2c(n1)-c1ccccc1N(Cc1ccc(Cl)cc1)S2(=O)=O	-13.9%	.	-18.8%	-0.3%	2.4%[59 µM]	-6.9%
Cc1cccc(NC(=O)C2CCCN(S(=O)(=O)c3ccc4c(c3)oc(=O)n4C)C2)c1C (stereo not given)	1.8%	.	-19.2%	-3.3%	2.0%[59 µM]	23.2%
COc1cccc(OCc2nc(-c3ccc(Br)o3)no2)c1	-1.8%	41.6%	20.3%	?	?	9.6%
CC1(C)CC(=O)C=C(Nc2ccc(C(=O)O)cc2)C1	13.3%	9.1%	4.6%	10.4%	-22.3%[59 µM]	30.6%
COc1ccc(C(=O)NC(=S)N2CCOCC2)cc1Br	20.6%	.	-6.2%	-18.9%	20µM*	25.6%
CC12CCC(C(=O)NCc3ccccn3)(OC1=O)C2(C)C (stereo not given)	9.1%	.	?	79.4µM*	?	19.4%
O=C1Nc2ccccc2C(=O)C1(Cl)Cc1ccccc1 (stereo not given)	?	8.6%	50.1µM*	79.4µM*	?	?
Cc1ccc(S(=O)(=O)N2CCCC2C(=O)Nc2nc3ccccc3s2)cc1 (stereo not given)	-0.6%	-7.8%	-19.9%	0.5%	15.8µM*	2.6%
Cc1cc(C(F)(F)F)nc(SCCN2CCOCC2)c1C#N	1.7%	7.8%	-14.1%	1.6%	12.6µM*	38.4%
COc1cccc(/C=C2\SC(=S)N(CC3CCCO3)C2=O)c1 (stereo not given)	0.9%	-28.3%	?	8.91µM*	28.2µM*	-51.6%
COc1cc(NC(=O)CNC(c2ccccc2)c2ccccc2)cc(OC)c1OC	67.3%	.	-16.7%	-11.9%	18.5%	7.3%
COC(=O)c1c(NC(=O)c2ccc(S(=O)(=O)N3CCCCC3C)cc2)sc2c1CCN(C(C)C)C2 (stereo not given)	4.2%	.	-29.7%	0.1%	-17.7%[59 µM]	71.1%
COc1cc(/C=C2\SC(=O)N(CC(=O)Nc3ccc(C)cc3)C2=O)cc(Cl)c1OCC(=O)O	7.08µM*	?	11.2µM*	14.1µM*	?	14.1µM*
CC(=O)Oc1ccc(C(=O)[C@H]2[C@H]3C(=O)N(c4ccc(C)cc4)C(=O)[C@H]3[C@@H]3C=CC=NN32)cc1	12.7%	-7.3%	?	-33.9%	3.55µM*	-10.3%
[O-]C(=C(C(=S)Nc1cccc2ccccc12)[n+]1cccc(CO)c1)c1ccc(Cl)s1	-2.0%	.	-48.6%	.	.	-38.0%
CCc1cc(=O)n2c([nH]c3ccccc32)c1C#N	28.2%	.	-5.5%	2.4%	31.6%[12.7 µM]	32.2%
Cc1ccc2c(=O)c(C(=O)c3ccc(Cl)cc3)cn(CC(=O)Nc3ccc4c(c3)OCCO4)c2n1	1.1%	.	-5.8%	9.2%[57.1 µM]	-20.6%[59 µM]	19.5%
CC(=O)N1CCCc2cc(S(=O)(=O)N(C)CC(=O)Nc3cccc(Cl)c3C)ccc21	-9.8%	.	-15.5%	2.2%	7.5%[59 µM]	12.3%[57 µM]
CC1CC2=C(NC(=S)NC2c2cccc(F)c2)/C(=C/c2cccc(F)c2)C1 (stereo not given)	25.9%	-28.4%	?	?	31.6µM*	?
COc1ccc(OC)c(NC(=O)C(CC(=O)O)NCc2ccco2)c1 (stereo not given)	14.3%	-6.0%	44.7µM*	-31.2%	?	-12.4%
COc1cccc(C(C2C(=O)CC(C)(C)CC2=O)C2C(=O)CC(C)(C)CC2=O)c1	18.0%	.	-5.7%	-1.7%	79.4µM*	60.8%
COCCNC(=O)CSc1nc2nn(-c3ccccc3)c(=O)c-2c2n1CCCCC2	18.6%	16.8%	56.2µM*	-3.1%	6.8%	-12.0%
O=C(O)c1cccc(N/N=C/c2sc(N3CCOCC3)nc2-c2ccccc2)c1	14.3%	-20.0%	-25.0%	?	?	26.4%
O=C(NCc1ccccc1)Nc1ncnc2c1C(c1ccccc1)c1c(ccc3ccccc13)O2 (stereo not given)	.	.	-27.4%	.	.	.
O=C(OCc1ccccc1)c1ccc(NCc2cc(O)ccc2O)cc1	?	.	25.1µM*	.	.	?
